Data as given in PMC4336329 (PLoS ONE, 2015).
The whole screen tested about 310,000 compounds, of which about 14,000 (4.5%) showed an effect of 50% or more. Effects have a minus sign here. Only a selection was taken, and strong results are over-represented in it overall.

Molecular target: human ether-à-go-go-related gene (hERG) potassium channel (human, UniProt Q12809)
Assay: primary screen, population patch clamp on CHO cells stably expressing hERG; higher = less effect of the substance
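Also: peak tail current of the secondary pulse compared with the same well before compound.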

Chain of human ether-à-go-go-related gene (hERG) potassium channel (Q12809 whole entry, looked up): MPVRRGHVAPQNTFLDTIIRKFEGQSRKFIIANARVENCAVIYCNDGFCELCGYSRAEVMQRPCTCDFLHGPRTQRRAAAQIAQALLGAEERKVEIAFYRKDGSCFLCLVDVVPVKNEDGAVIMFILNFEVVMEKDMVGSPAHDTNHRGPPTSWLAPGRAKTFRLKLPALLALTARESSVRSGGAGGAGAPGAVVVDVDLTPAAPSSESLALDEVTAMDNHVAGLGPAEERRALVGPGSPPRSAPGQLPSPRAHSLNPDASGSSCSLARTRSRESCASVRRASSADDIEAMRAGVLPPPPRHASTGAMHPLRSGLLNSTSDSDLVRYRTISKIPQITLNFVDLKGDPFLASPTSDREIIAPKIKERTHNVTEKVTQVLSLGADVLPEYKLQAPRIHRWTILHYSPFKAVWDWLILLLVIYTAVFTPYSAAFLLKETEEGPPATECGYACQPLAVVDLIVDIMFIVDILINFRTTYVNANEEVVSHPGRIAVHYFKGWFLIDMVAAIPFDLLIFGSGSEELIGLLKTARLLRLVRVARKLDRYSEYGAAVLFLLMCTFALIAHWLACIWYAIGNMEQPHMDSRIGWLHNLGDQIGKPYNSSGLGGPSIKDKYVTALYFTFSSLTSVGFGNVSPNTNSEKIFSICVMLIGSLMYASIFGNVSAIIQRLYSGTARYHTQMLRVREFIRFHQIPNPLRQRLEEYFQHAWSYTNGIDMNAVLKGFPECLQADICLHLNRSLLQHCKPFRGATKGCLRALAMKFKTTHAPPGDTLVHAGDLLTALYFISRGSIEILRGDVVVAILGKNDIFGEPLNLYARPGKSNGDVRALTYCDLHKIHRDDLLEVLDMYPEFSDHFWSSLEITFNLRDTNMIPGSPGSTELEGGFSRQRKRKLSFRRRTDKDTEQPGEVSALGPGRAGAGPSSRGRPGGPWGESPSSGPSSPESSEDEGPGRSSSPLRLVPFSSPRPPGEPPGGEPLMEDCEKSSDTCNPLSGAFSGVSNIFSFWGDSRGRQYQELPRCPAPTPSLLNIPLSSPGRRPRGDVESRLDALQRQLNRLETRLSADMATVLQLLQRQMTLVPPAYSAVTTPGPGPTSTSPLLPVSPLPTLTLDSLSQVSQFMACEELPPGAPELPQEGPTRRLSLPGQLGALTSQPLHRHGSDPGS

Row | Structure (SMILES) | hERG current change (%, negative = inhibition) at 10uM
1 | O=C(CN(Cc1ccccc1)C(=O)CNS(=O)(=O)c1ccccc1)NCc1ccco1 | -0.255%
2 | CCCCNC(=O)N1CCN(Cc2ccc(F)cc2)CC1 | -11.3%
3 | C[C@H](NC(=O)c1ccccc1Cl)C(=O)OCc1cn2cc(Cl)ccc2n1 | -7.08%
4 | O=C(O/N=C\c1ccc(N2CCCCC2)c([N+](=O)[O-])c1)c1ccc(Cl)cc1Cl | -1.17%
5 | CCc1ccc(CN2CCC(C(=O)Nc3cccc(-c4nnc(C)s4)c3)CC2)o1 | -33.6%
6 | CCCCCCCCN[C@H](C)[C@@H](O)c1ccc(SC(C)C)cc1 | -67.4%
7 | O=C(O)CCCCCN1C(=O)C(O)=C(C(=O)/C=C/c2ccccc2)C1c1ccc2c(c1)OCO2 (stereo not drawn) | 1.89%
8 | COc1ccc(/C=C/C(=O)c2ccc3c4c(cccc24)CC3)cc1OC | 20.8%
9 | CC1CCCCN1C(=O)C1CCN(c2nc(-c3ccccc3)nc3c2CCC3)CC1 (stereo not drawn) | -42.4%
10 | Cc1cccn2c(=O)c3cc(C(=O)NCC4CCCO4)c(=N)n(C4CCCC4)c3nc12 (stereo not drawn) | -74.8%
11 | CCN(CC)C(=O)CN(C#N)c1nc(C)cc(C)n1 | 19.4%
12 | COc1ccc(CCNC2CCCCC2)cc1.O=C(O)C(=O)O | -15.9%
13 | Cc1ccc(-c2nnc3ccc(SCC(=O)N4CCCc5ccccc54)nn23)cc1 | -12.5%
14 | NC(=S)NNc1ccc(Cl)c(Cl)c1 | 16.3%
15 | C=CCn1c(SCCCCCC)nc(O)cc1=O | -4%
16 | O=C1N(C2CCCC2)C[C@@H]2C[C@@H](c3cn[nH]c3-c3ccc(Cl)cc3)N3CCC[C@@]123 | -37.8%
17 | COc1ccccc1NS(=O)(=O)c1ccc(Cl)c(NC(=O)c2sc3cc(Cl)ccc3c2Cl)c1 | 22.1%
18 | COc1ccc(-n2nnc3c(SCC(=O)N4CCCc5ccccc54)ncnc32)cc1 | 13.6%
19 | O=C(Cc1ccc(Br)cc1)N1CCN(C(=O)c2ccccc2)CC1 | -30.1%
20 | Cc1ccc(N(Cc2ccccc2)C(=O)c2cc(S(=O)(=O)N3CCOCC3)ccc2C)cc1 | -27.4%
21 | COc1ccc(CCNC(=O)c2cc(-c3ccco3)nc3ccccc23)cc1 | 2.98%

Row | Structure (SMILES) | hERG current change (%, negative = inhibition) at 10uM
22 | Cc1nc2ncnn2c(N2CCN(C(c3ccccc3)c3ccccc3)CC2)c1C | -47.7%
23 | COc1cccc(-n2cc3c(=O)n(C)c(=O)n(C)c3c2)c1 | -3.89%
24 | Cc1ccc(C)c(N2CCN(S(=O)(=O)c3ccc4c(c3)C(C)(C)C(=O)N4C)CC2)c1 | 3.88%
25 | CN=C1c2c(-c3ccccc3)c3cc(OC)ccc3n2CCN1C.Cl | -62.6%
26 | Cc1ccc(OCCn2cccc2/C=C2/C(=O)NC(=O)N(Cc3ccco3)C2=O)cc1 | -0.631%
27 | O=C(c1cccc(S(=O)(=O)N2CCOCC2)c1)N1CCN(c2ccccc2)CC1 | -15.7%
28 | CCOC(=O)c1sc(NC(=O)CSc2nccc(C)n2)c(C#N)c1C | -4.68%
29 | CN(Cc1ccccc1)C(=O)CSc1nc2ccccc2c(=O)n1Cc1ccco1 | -3.56%
30 | Cc1ccc(N(C(=O)CNC(=O)c2ccco2)C(C(=O)NC2CCCC2)c2ccncc2)c(C)c1 (stereo not drawn) | 14.6%
31 | CN(CC(=O)Nc1ccc(Cl)cc1)C(=O)c1ccc(-n2cncn2)c([N+](=O)[O-])c1 | -70.3%
32 | CCCOc1ccc(OCCOCCN2CCc3ccccc3C2)cc1 | -64.7%
33 | Cc1cc(NCCCn2ccnc2)n2nc(C)c(-c3ccc(Cl)cc3)c2n1 | -71.8%
34 | Cc1cc(C)cc(NC(=O)CCC(=O)Nc2cc(C)on2)c1 | 8.01%
35 | O=C(O)CCC(=O)Nc1sc2c(c1C(=O)NC1CCCC1)CCCC2 | 5.76%
36 | CCOC(=O)N1CCC(N2CCN(c3cc(C)ccc3C)CC2)CC1 | -51.2%
37 | O=C(c1cccc(-c2ccco2)c1)N1CCCC(N2CCN(c3ccc(F)cc3)CC2)C1 (stereo not drawn) | -78.5%
38 | O=C(CC(Nc1cccc(Cl)c1Cl)C(=O)OCC(=O)c1cccs1)c1ccccc1 (stereo not drawn) | -5.59%
39 | O=[N+]([O-])c1cc2c(cc1Br)CCN2 | 11.2%
40 | c1ccc2c(CN3CCOCC3)c[nH]c2c1 | 15.1%
41 | Cc1ccc(CN2CCc3c(OCC(=O)Nc4cc(C)ccc4C)cccc3C2=O)cc1 | 4.23%
42 | CCOC(=O)C1CCCN(C(=O)c2ccc(Cl)c(S(=O)(=O)N3CCCCC3)c2)C1 (stereo not drawn) | -13.8%
